Source: PubChem BioAssay
Most compounds without a hit are left out; they make up all but 7.3% or so of the library.
SMN2 splice up – qHTS Assay for Enhancers of SMN2 Splice Variant Expression; 2.8% of 210,000 active; HEK293 SMN2-luciferase splicing reporter, luminescence, 30-36 h; Potency, µM (series often up to 46.1 µM), most hits filed as activators; further: nearly all actives have a fitted effect of over 55% in size
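HEK293 cells carry an SMN2 minigene-luciferase reporter in which exon 7 inclusion puts luciferase in frame. Cells were seeded at 2000 cells/well, attached for 10-12 hours, then exposed to compounds for 30-36 hours at 37C before ONE-Glo luminescence.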
ELG1 genotoxic – qHTS screen for small molecules that induce genotoxicity in human embryonic kidney (HEK293T) cells expressing luciferase-tagged ELG1; HEK293T ELG1-luciferase reporter, luminescence, 16 h; Potency, µM (titrated, usually from 46 µM), hits mostly activators; 1.3% of 330,000 active; AID 504466, 2011; further: nearly all actives have a fitted effect of over 60% in size
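After overnight (16 hr) compound treatment at 37 °C, ELG1-luciferase HEK293T cells were lysed with ONE-Glo; luminescence quantified 30 min later at room temperature.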
Rab9 prom act – qHTS Assay for Rab9 Promoter Activators | Huh7 Rab9 promoter-luciferase reporter, luminescence, 24 h | Potency, µM (series often up to 9.22 µM), usual class: activators | 2.8% of 320,000 active; further: nearly all actives have a fitted effect of over 60% in size
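Cell-based reporter: Huh7 stable for Rab9 promoter-driven luciferase, plated in reduced-serum medium with 10% FBS at 1500 cells/well, compound-treated 24 h at 37 °C, luminescence read after 10 min reagent.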
p53 reactivator – qHTS assay for re-activators of p53 using a Luc reporter | Potency, µM (series often up to 92.2 µM), hits mostly activators | 0.063% of 320,000 active | AID 504706, 2011 | H1299 p53-A138V BP100-luciferase reporter, luminescence, 24 h; further: nearly all actives have a fitted effect of over 45% in size
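H1299 (p53-null), stable ts p53-A138V + BP100-Luc; 1000 cells/well, Opti-MEM/10% FBS; cpd 4 pt, 1:5; 24 h, 37 deg C, 5% CO2; detection reagent 10 min RT; luminescence.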
FLuc modulator – qHTS profiling assay for firefly luciferase inhibitor/activator using purifed enzyme and Km concentrations of substrates (counterscreen for miR-21 project). 6.9% of 360,000 active. Potency, µM (highest dose often 57.5 µM), actives largely listed as inhibitors. purified FLuc, Km substrates, luminescence inhibition. AID 588342, 2011; further: nearly all actives have a fitted effect of over 55% in size
Target sequence (P08659 whole entry, looked up): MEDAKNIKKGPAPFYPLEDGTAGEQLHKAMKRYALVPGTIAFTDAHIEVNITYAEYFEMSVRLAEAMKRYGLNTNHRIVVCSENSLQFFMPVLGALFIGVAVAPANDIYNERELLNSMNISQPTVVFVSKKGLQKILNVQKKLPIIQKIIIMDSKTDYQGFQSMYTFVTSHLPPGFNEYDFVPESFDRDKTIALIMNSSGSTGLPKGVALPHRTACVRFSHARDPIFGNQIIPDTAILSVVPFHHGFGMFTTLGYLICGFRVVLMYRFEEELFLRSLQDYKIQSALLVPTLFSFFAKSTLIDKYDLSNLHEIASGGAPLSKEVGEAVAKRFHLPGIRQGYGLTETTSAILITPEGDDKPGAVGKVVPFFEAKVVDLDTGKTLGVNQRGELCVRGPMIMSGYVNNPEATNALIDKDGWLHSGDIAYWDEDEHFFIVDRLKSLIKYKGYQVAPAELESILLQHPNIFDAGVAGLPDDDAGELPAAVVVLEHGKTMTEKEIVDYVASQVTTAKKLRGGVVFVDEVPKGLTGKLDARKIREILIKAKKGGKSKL
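Purified P. pyralis luciferase (10nM final) with 10uM D-luciferin and 10uM ATP (Km levels) in 50mM Tris acetate pH 7.5, 10mM Mg acetate, 0.01% Tween-20, 0.05% BSA; qHTS 6-point titration, ~60 µM downward; luminescence read.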
NPC1 promoter act – qHTS Assay for NPC1 Promoter Activators. 2.4% of 320,000 active. Huh7 NPC1 promoter luciferase reporter, 24 h. AID 485313, 2010. Potency, µM (series often up to 9.22 µM), most hits filed as activators; further: nearly all actives have a fitted effect of over 60% in size
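Readout is luciferase luminescence, reflecting NPC1 promoter activation in stably transfected Huh7 cells after 24 h compound exposure at 37 °C in reduced-serum medium with 10% FBS.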
Numbers stand for hits; [ ] = another dose, or the depositor's remark. The call rests on the fitted dose curve; in most records, active means well fitted curve in the direction sought with a large enough effect; inconclusive means small, poorly fitted or top-dose-only effect, or another doubt; inactive means no such curve, though single readings can be large; an effect the other way counts as inactive or inconclusive.

Results for CN(CCC(=O)Nc1ccc2c(c1)OCO2)Cc1ccccc1 ?
SMN2 splice up: inactive; ELG1 genotoxic: inactive; Rab9 prom act: inactive; p53 reactivator: inactive; FLuc modulator: inactive; NPC1 promoter act: inactive

Results for CCCN(CCC)CCCNC(=O)c1sc2nc3n(c(=O)c2c1C)CCC3 ?
FLuc modulator: inactive

Results for COCCCn1c(SCC(=O)NC2CCCC2)nnc1-c1cccs1 ?
ELG1 genotoxic: inactive; Rab9 prom act: inactive; p53 reactivator: inactive; FLuc modulator: inactive; NPC1 promoter act: inactive

What do the screens show for `CN(Cc1ccccc1)C(=O)c1ccc2c(c1)N(Cc1ccccc1F)C(=O)c1ccccc1S2(=O)=O`?
SMN2 splice up: inactive; FLuc modulator: inactive

What do the screens show for `Cc1cccc(C(=O)Nc2nnc(S(=O)(=O)N3c4ccccc4CC3C)s2)c1` (stereo not drawn)?
FLuc modulator: inactive

Results for COc1ccc(NC(=O)/C(C#N)=C/c2cc(C)n(-c3ccc(N4CCOCC4)c([N+](=O)[O-])c3)c2C)cc1 ?
SMN2 splice up: inactive; ELG1 genotoxic: inactive; Rab9 prom act: inactive; p53 reactivator: inactive; FLuc modulator: inactive; NPC1 promoter act: inactive

What do the screens show for `Clc1ccccc1CNc1ncnc2c1c(-c1ccccc1)cn2-c1ccccc1`?
FLuc modulator: inactive

Results for CCOC(=O)c1cnn(-c2cccc(Cl)c2)c1C1CCN(C(=O)OC(C)(C)C)CC1 ?
SMN2 splice up: inactive; FLuc modulator: inactive

How did CCOc1ccc(CSC(=N)N)cc1Cl do in these assays?
ELG1 genotoxic: inactive; Rab9 prom act: inactive; p53 reactivator: inactive; FLuc modulator: inactive; NPC1 promoter act: inactive

How did COc1cccc(C(=O)Nc2cccc(-c3cn4c(C)csc4n3)c2)c1OC do in these assays?
FLuc modulator: 7.57µM

How did COC(=O)c1sc(-c2ccc(Cl)cc2)cc1NC(=O)CSCC(=O)O do in these assays?
ELG1 genotoxic: inactive; Rab9 prom act: inactive; p53 reactivator: inactive; FLuc modulator: 13µM; NPC1 promoter act: inactive

How did Nc1ccc(N=Nc2ccccc2)c2cccnc12 do in these assays?
ELG1 genotoxic: inactive; Rab9 prom act: inactive; p53 reactivator: inconclusive; FLuc modulator: 21.3µM; NPC1 promoter act: inactive

How did O=Cc1ccc(CO)o1 do in these assays?
SMN2 splice up: inactive

What do the screens show for `CCOc1ccc(NC(=O)/C(C#N)=C\c2ccc(-c3ccc(Cl)cc3)o2)cc1`?
SMN2 splice up: inactive; FLuc modulator: inactive

Results for CC(=O)Nc1cccc(Oc2ccc(-c3noc(C)n3)cc2)c1 ?
SMN2 splice up: 10µM; ELG1 genotoxic: 9.2µM; Rab9 prom act: 1.58µM; p53 reactivator: inconclusive; FLuc modulator: 12µM; NPC1 promoter act: 3.16µM

How did COc1cccc(CN2CCN(CC#Cc3ccccc3)CC2CCO)c1 (stereo not drawn) do in these assays?
ELG1 genotoxic: inactive; Rab9 prom act: inactive; p53 reactivator: inconclusive; FLuc modulator: inactive; NPC1 promoter act: inactive

What do the screens show for `Cc1cc(=O)[nH]c(SCC(=O)Nc2nc(-c3ccccc3)cs2)n1`?
SMN2 splice up: inactive; ELG1 genotoxic: inactive; Rab9 prom act: inactive; p53 reactivator: inactive; FLuc modulator: inactive; NPC1 promoter act: inactive

How did O=C(N/N=C/c1ccncc1)c1cc2ccccc2o1 do in these assays?
SMN2 splice up: inactive; ELG1 genotoxic: inactive; Rab9 prom act: inactive; p53 reactivator: inactive; FLuc modulator: 21µM; NPC1 promoter act: inactive

How did COc1ccc(NC(=O)/C(C#N)=C\c2ccc(N3CCOCC3)o2)cc1 do in these assays?
ELG1 genotoxic: inactive; Rab9 prom act: inconclusive; p53 reactivator: inactive; FLuc modulator: 1.9µM; NPC1 promoter act: inconclusive
